Screens (PubChem)
The list is not random: actives were taken first. Their share in the collection is about 2%.
BJeLR viability: MLPCN primary cell-based screen for lethality selective to Ras in HRASV12 cells; BJeLR (HRASV12) viability, CellTiter-Glo ATP luminescence, 48 h; inhibition, % (no concentration beside the values); 0.17% of 300,000 active; in the data active = inhibition above about 50%; inconclusive = no clear call, values can overlap the other calls
Y pestis TopoI: Yersinia pestis topoisomerase I inhibitors, primary screen, biochemical, cleavage product accumulation, plate reader, single point; activity, % at 10 µM; 0.064% of 360,000 active; Y. pestis Topo-I cleavage product accumulation; DNA topoisomerase I (Yersinia pestis CO92); in the data active = activity above about 50%, passing the limit was not always enough; inconclusive = no clear call, values can overlap the other calls
PrPC TRFRET: inhibitors of human cell surface prion protein PrPC, primary screen, cell-based, TR-FRET; TR-FRET read-out; inhibition, % at 13.8 µM; 0.43% of 370,000 active; AID 720596, 2013; in the data active = inhibition above about 24%
PrP UTR inh: inhibition of PrP 5' UTR reporter expression; cell-based PrP 5' UTR mRNA reporter, plate reader; inhibition, % (concentration not given with the values); 0.35% of 340,000 active; AID 488862, 2010; in the data active = inhibition above about 52%
PfHsp40 rescue: rescue of yeast from PfHsp40 toxicity, primary screen, S. cerevisiae, ATP luminescence; growth rescue, % at 12.5 µM; S. cerevisiae expressing PfHsp40, growth rescue; AID 504582, 2011; 0.68% of 340,000 active; in the data active = growth rescue above about 28%, passing the limit was not always enough; inconclusive = no clear call, values can overlap the other calls;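 also: yeast W303a lacking pdr1 and pdr3 grown in galactose medium; growth measured after three days at 30 °C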
CCHF vOTU inh: CCHFV vOTU protease inhibitors, primary screen, biochemical, Pep-AMC substrate, fluorescence | Crimean-Congo hemorrhagic fever virus L polyprotein viral ovarian tumor (vOTU) protease … | inhibition, % at 11.5 µM | 0.55% of 370,000 active; in the data active = inhibition above about 30%
Each line names hits and unclear results; the compound was inactive in the other large screens.

Cc1cccc(N2C(=O)C(Oc3ccc(Cl)cc3Cl)C2C=O)c1C (stereo not drawn)	PfHsp40 rescue 280.5 (no result: BJeLR viability)
COC(=O)c1ccc(N2C(=O)CC(N(C)CCc3ccc(OC)c(OC)c3)C2=O)cc1 (stereo not drawn)	PfHsp40 rescue 450.7
Cc1cc(C)nc(NS(=O)(=O)c2ccc(NC(=O)CSc3nc4ccccc4[nH]3)cc2)n1	none
CCOc1ccc(C=Nn2c(-c3cccc(OC(C)C)c3)n[nH]c2=S)cc1	none (no result: BJeLR viability, Y pestis TopoI, PrP UTR inh, PfHsp40 rescue)
CN1CCN(C2CCN(c3ccc(Nc4nnc(Cl)c(Nc5ccccc5S(C)(=O)=O)n4)c(OC(CF)CF)c3)CC2)CC1	PfHsp40 rescue 329.3 (no result: BJeLR viability)
Oc1ccc(Cl)cc1-c1cc(-c2cccc(Br)c2)n[nH]1	none
CSC1=NC(C(Cl)(Cl)Cl)N=C(c2ccc(C)cc2)N1 (stereo not drawn)	BJeLR viability 56.0
CCC(NC(=O)Cn1c(-c2ccccc2)cc(C(C)=O)c1C)c1ccccc1 (stereo not drawn)	none (no result: BJeLR viability, Y pestis TopoI, PrP UTR inh, PfHsp40 rescue)
CN(C(=O)c1cccc(NC(=O)Cc2ccc(NC(=O)C3CCN(S(=O)(=O)c4cccc([N+](=O)[O-])c4)CC3)cc2)c1)C1CCCC1	PfHsp40 rescue 120 (no result: BJeLR viability)
O=C(O)c1ccc(/C=N/Nc2nc3ccccc3[nH]2)cc1	none
O=C(N/N=C/c1ccc([N+](=O)[O-])s1)c1ccccc1	PfHsp40 rescue 150
CC(=O)Nc1ccc(NC(=O)CN(c2cccc([N+](=O)[O-])c2)S(C)(=O)=O)cc1	BJeLR viability 69
C=CCN1C[C@H](COC(=O)c2cccc(C)c2)Oc2cccc(F)c2S1(=O)=O	none (no result: BJeLR viability, Y pestis TopoI, PrP UTR inh, PfHsp40 rescue)
CCn1c(=O)c(C(=O)NNC(=O)c2ccccc2)c(O)c2ccccc21	PfHsp40 rescue 167.6
Cc1cc(C(=O)N/N=C/c2ccc(O)c(O)c2O)c(C)n1-c1ccccc1	PfHsp40 rescue 87
Nc1nc(Cn2nnc(-c3ccccc3F)n2)nc(N2CCOCC2)n1	PfHsp40 rescue 40.3
CCCn1c(=O)c(C(=O)NCCc2ccc(OC)c(OC)c2)c(O)c2ccccc21	PfHsp40 rescue 191.8
Cc1ccc(NC(=O)CSCC(=O)N2CCN(c3cccc(C(F)(F)F)c3)CC2)cc1	PfHsp40 rescue 41
CCOc1ccccc1NC(=O)Nc1ccc2c(c1)OCO2	none
COc1ccccc1C(=O)Nc1nc(-c2ccc(S(=O)(=O)N3CCOCC3)cc2)cs1	PrPC TRFRET 25
CCOc1ccc(-n2c(SCC(=O)Nc3ccc4c(c3)OCCO4)nnc2-c2ccncc2)cc1	none (no result: BJeLR viability, Y pestis TopoI, PrP UTR inh, PfHsp40 rescue)
COc1cc(OC)c(C#N)c(S(=O)(=O)Cc2ccccc2)c1	PfHsp40 rescue 64
NC(=O)CCN(C(=O)c1cccc(S(=O)(=O)N2CCc3ccccc32)c1)c1ccccc1	PfHsp40 rescue 46.6 (no result: BJeLR viability)
CC(C)(C)c1ccc(-c2cc(-c3ccccc3O)[nH]n2)cc1	PfHsp40 rescue 34
Brc1ccccc1C1Cc2nnccc2CN1 (stereo not drawn)	none (no result: BJeLR viability, Y pestis TopoI, PrP UTR inh, PfHsp40 rescue)
COCc1cc(N2CCN(C(=O)OC(C)(C)C)C[C@@H]2C)ccc1N1CC[C@@H](O)C1	none (no result: BJeLR viability, Y pestis TopoI, PrP UTR inh, PfHsp40 rescue)
CCOC(=O)NC(=O)/C(C#N)=N\Nc1cccc(OC)c1	none
O=C(C1CCCN(S(=O)(=O)c2ccccc2[N+](=O)[O-])C1)N1CCN(Cc2ccccc2)CC1 (stereo not drawn)	none (no result: BJeLR viability, Y pestis TopoI, PrP UTR inh, PfHsp40 rescue)
COc1ccc(S[C@]2(C(=O)N3CCN(c4ncccn4)CC3)CC(=O)N(P(=O)(OC)OC)[C@@H]2c2ccc(OC)cc2)cc1	none (no result: BJeLR viability, Y pestis TopoI, PrP UTR inh, PfHsp40 rescue)
COc1cccc(/C=N/NC(=O)c2cc(-c3cccn3C)n[nH]2)c1O	PfHsp40 rescue 160.3
C=CCn1c(SCC(=O)Nc2ccccc2OCC)nnc1-c1ccc(C(C)(C)C)cc1	none (no result: BJeLR viability, Y pestis TopoI, PrP UTR inh, PfHsp40 rescue)
Cc1ccc(C(=O)NC(=S)Nc2ccccc2C(F)(F)F)cc1C	PfHsp40 rescue 32
O=C(Nc1ccc(F)cc1F)c1cccn1-c1ncc(C(F)(F)F)cc1Cl	none
O=c1oc2ccccc2c(O)c1/C=N/c1ncccn1	none
Oc1c(Cl)cccc1Cc1cc(Cl)cc(Cl)c1O	PfHsp40 rescue 406 (no result: BJeLR viability)
Cc1ccc([C@H]2C(C(=O)O)=CC[C@@H](c3cccc(Cl)c3)N2S(=O)(=O)c2ccc(C)cc2)cc1	PfHsp40 rescue 213 (no result: BJeLR viability)
O=C(NCCc1ccccc1)OCc1cn(Cc2ccccc2Cl)nn1	none (no result: BJeLR viability, Y pestis TopoI, PrP UTR inh, PfHsp40 rescue)
CCN(CC)S(=O)(=O)c1cc(NC(=O)CN2C(=O)NC3(CCCc4ccccc43)C2=O)ccc1C (stereo not drawn)	none
CC(=O)N1CC(=O)Nc2ccc(Br)cc2C1c1ccc(F)cc1 (stereo not drawn)	PfHsp40 rescue 85
OCC[C@@H]1C[C@@H](O)[C@H](O)[C@@]2(Cc3ccccc3CO2)O1	PfHsp40 rescue 45.6
COC(=O)COC(=O)c1ccccc1NC(=O)c1ccccc1	PfHsp40 rescue 245
CC(C)(C)S(=O)N1C[C@@H]2CC(=O)C=C2[C@H]1CCO (stereo partly drawn)	none (no result: BJeLR viability, Y pestis TopoI, PrP UTR inh, PfHsp40 rescue)
COc1ccc(NC(=O)C(=O)NCC2CCCN2S(=O)(=O)c2ccc(C)cc2)cc1 (stereo not drawn)	BJeLR viability 51, PrP UTR inh 78
CCCC(=O)OCCNc1cc(Sc2nccn2C)c2nonc2c1[N+](=O)[O-]	BJeLR viability 93.5
COC(=O)c1ccc(S(=O)(=O)N2CCC(NC(=O)Cc3cccc(C)c3)CC2)cc1	none (no result: BJeLR viability, Y pestis TopoI, PrP UTR inh, PfHsp40 rescue)
CC(=O)Nc1ccc(/C=N/Nc2nc3ccccc3[nH]2)cc1	BJeLR viability 67
Cc1cccc(OCC(=O)Nc2cc(Cl)ccc2-n2cncn2)c1C	none
CCCC1CCC2(CC1)CCC2OC(=S)NCc1ccc(Cl)cc1 (stereo not drawn)	none (no result: BJeLR viability, Y pestis TopoI, PrP UTR inh, PfHsp40 rescue, CCHF vOTU inh)
COCC(=O)Oc1c(S(=O)(=O)c2ccc(C)cc2)c(C)nn1C(C)(C)C	none
Cc1ccc(S(=O)(=O)c2cccc(S(=O)(=O)N3CCOCC3)c2)cc1S(=O)(=O)N1CCOCC1	none
C#CCCC(=O)Nc1sc2c(c1-c1nc3ccccc3s1)CCN(C(C)C)C2	none (no result: BJeLR viability, Y pestis TopoI, PrP UTR inh, PfHsp40 rescue, CCHF vOTU inh)
Cc1cc(NS(=O)(=O)c2ccc(NC(=O)CSc3nnc(-c4ccncc4)n3-c3ccccc3)cc2)nc(C)n1	none (no result: BJeLR viability, Y pestis TopoI, PrP UTR inh, PfHsp40 rescue)
